Assay outcomes from PubChem BioAssay.
KDM5B inhibitor: inhibitors of human KDM5B histone demethylase; Q9UGL1; KDM5B demethylase, FDH-coupled NADH fluorescence (FDH is formaldehyde dehydrogenase); Potency, µM (top dose mostly 57.7 µM), usual class: inhibitors; 2.6% of 220,000 active; AID 1347165; active means well fitted inhibition curve with a large enough effect; further: 0% is about no effect; nearly all actives have a fitted effect of over 70% in size
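Inhibition is measured as reduced NADH fluorescence generation from FDH coupling to formaldehyde release. Truncated KDM5BΔAP at 200 nM final acts on H3K4me3 peptide (12.5 µM in substrate mix) in pH 7.5 HEPES buffer with Tween-20, 30 min, room temperature.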
* = called active by the depositor; i = inactive. The entries come from a sample that favours hits as a whole. Potency means the concentration at half of the fitted maximal effect.

SMILES	KDM5B inhibitor
Cc1noc(-c2ccc(OC3CN(C(=O)Nc4cccc(F)c4)C3)cc2)n1	i
CCc1n[nH]c(CC2CCN(C(=O)C3(c4ccccc4)CC3)CC2)n1	i
Cc1ccccc1CNC(=O)CSc1cccs1	i
COc1ccccc1-c1cnc(Nc2cccc(N[S+](C)(=O)[O-])c2)c2c1CCO2	25µM*
CCOC(=O)c1sc(CC(=O)Nc2ccc(C)cc2C)nc1C	i
C[C@]1(CO)[C@H]2Cc3sc(-c4ccsc4)nc3[C@@H](CC(=O)Nc3cccc(O)c3)[C@]2(C)CC[C@H]1O	i
COC(=O)c1ccc(CNC(=O)CC2Sc3ccccc3NC2=O)cc1 (stereo not given)	i
O=C(O)c1nnn(-c2ccc(F)cc2)c1C(F)(F)F	i
CC(=O)N1CCN(Cc2nnc3cc(-c4nc(-c5ccccc5)no4)ccn23)CC1	6.3µM*
CCOc1ccc(Cl)cc1CNCc1cccnc1	i
CCc1cccc(NC(=O)C23CC4CC(CC(C4)C2)C3)c1	i
CCOC(=O)C1(Cc2ccc(F)cc2F)CCCN(S(=O)(=O)c2c(C)noc2C)C1 (stereo not given)	i
CCCCn1cnc2c1c(=O)n(CC(=O)Nc1cccc(Cl)c1)c(=O)n2CCC	i
COc1ccccc1-c1onc(C)c1C(=O)NCc1cccc(C)c1	i
CN(C)S(=O)(=O)c1cc(NC(=O)c2nn(-c3ccccc3)c(=O)c3ccccc23)ccc1Cl	i
C=CCNc1nc(C(=O)OC(C)C(=O)Nc2ccc(F)cc2Cl)cs1 (stereo not given)	i
O=C(NCC1CC1)c1cccc(OC2CN(Cc3ccc(OC(F)(F)F)cc3)C2)c1	i
COc1cccc(Nc2ncc(-c3cccnc3)c3c2OCC3)c1	32µM*
CCCNC(=O)c1nnn2cc(C)[nH]c(=O)c12	i
Cc1nc(C2(C)CCN(C(=O)c3ccc(Cc4c(C)noc4C)o3)CC2)no1	i
O=C(N[C@H]1[C@H](O)[C@H](O)C[C@@H]1c1ccc(N2CCOCC2)nc1)c1nc2ccccc2s1	i
Cc1ccc(OCCCCc2c(C)n[nH]c2C)c(C(C)(C)C)c1	i
Cc1ccc(-c2nc(CNC(=O)[C@@H](N)[C@@H](C)O)[nH]c2-c2ccccn2)cc1	i
Cc1nnc(-c2cc(N3CCN(c4ccccn4)CC3)ccn2)n1-c1ccccc1	i
COc1nccnc1NC1CCN(C(=O)c2ccccc2C)CC1	28µM*
SMILES	KDM5B inhibitor
Cc1ccc(C(=O)OCC(=O)NCc2ccco2)cc1S(=O)(=O)Nc1cccc(Cl)c1	i
COCCn1cnc2c1c(=O)n(CC(=O)Nc1ccc(OC(F)F)cc1)c(=O)n2Cc1ccccc1	i
c1ccc(CCCc2noc(-c3ccc(N4CCOCC4)nc3)n2)cc1	35µM*
O=C(CSc1nc2ccccc2s1)NCCc1ccc(F)cc1	i
CCCCc1ccc(C(=O)NCc2ccccn2)cc1	i
COc1ccc(-c2noc([C@@H]3CCCN3C(=O)c3ccccc3Cl)n2)cc1OC	i
O=C(Nc1ccccc1)c1nc2c(o1)CCN(Cc1cccnc1)CC2	i
COc1cccc(CN2CCC3(CC2)NCCc2c3[nH]c3ccccc23)c1	i
COc1ccc(OC)c(CNC(=O)c2ccc3c(c2)N(S(C)(=O)=O)CC3)c1	i
C#CCN1C(=O)S/C(=C/c2cn(CC(=O)O)c3ccccc23)C1=O	i
CCN(C(=O)CCl)C1CCCCC1	i
CC1CCC/C(=N/NC(=O)c2ccc(Br)o2)C1 (stereo not given)	i
CN(C)c1ncc2c(n1)C(C)(C(=O)NCCOc1ccccc1)CCC2 (stereo not given)	32µM*
O=C(NCC1CC1)c1cc2n(n1)CC(c1ccc3c(c1)OCO3)OC2 (stereo not given)	i
Cc1ccccc1-n1nnnc1C1(Nc2ccccc2)CCCC1	i
COc1cc(CN2CCC3(CC2)CN(c2ccncn2)CC3CO)ccc1F (stereo not given)	i
O=C(O)CCn1cc(C(C(=O)O)N2CCCCC2)c2ccc(Br)cc21 (stereo not given)	i
CN1Cc2ccc(NCc3ccccc3)nc2C(C)(C(=O)Nc2ccccc2)C1 (stereo not given)	28µM*
CC(C)NS(=O)(=O)c1ccc2c(c1)nc(CCC(N)=O)n2C(C)C	i
O=C(NCCCn1ccnc1)c1ccc2nc(-c3ccc(F)cc3)cn2c1	32µM*
COCCn1c(C(=O)NCc2ccc(OC)cc2)nc2ccccc2c1=O	i
Cc1noc(-c2ccc(OC3CN(C(=O)c4cccc5[nH]ccc45)C3)cc2)n1	28µM*
CC(C)Nc1nc(-c2ccc(NC(=O)C(C)(C)C)cc2)cs1	i
Cc1cc(C)cc(NC(=O)c2csc3c2CCCCC3)c1	i
Cc1ccc(CNC(=O)C2CCCC2)cc1	i
SMILES	KDM5B inhibitor
Cc1ccc(S(=O)(=O)Nc2ccccc2C(=O)NCc2cccnc2)cc1	i
Cc1nnc(-c2cc(N3CCN(c4ccccn4)CC3)ccn2)n1C	i
CC(C)NC(=O)N[C@H]1CCN2C(=O)c3cc(-c4ccc(F)cc4F)ccc3NC(=O)[C@H]12	i
O=C(NCc1cccs1)c1ccc(CN2C(=O)NC3(CCS(=O)(=O)CC3)C2=O)cc1	i
OCC1CN(c2ccncn2)CC12CCN(Cc1c[nH]c3ccccc13)CC2 (stereo not given)	i
O=C1N(CC2CCC2)CCCC12CCN(S(=O)(=O)N1CCOCC1)C2 (stereo not given)	i
O=C(NCC(=O)N1CCCCC1)C1CCCN(S(=O)(=O)c2ccc(Cl)cc2)C1 (stereo not given)	i
O=C(COc1ccc(F)cc1)N1CCN(c2cc(-c3ccccc3)[nH]n2)CC1	i
Cc1ccc(OCC(=O)N2CCN(c3cc(=O)n4nc(-c5ccccc5)sc4n3)CC2)c(C)c1	i
COc1ccc(Cn2cc(C(=O)c3ccc(F)cc3)c(=O)c3cc4c(cc32)OCCO4)cc1	i
C=C(C)Cn1c(N2CCN(CC(=O)OCC)CC2)nc2c1c(=O)[nH]c(=O)n2C	i
COc1ccccc1-c1nc(N2CCOCC2)cc2c1CN(Cc1cnn(C)c1)C2=O	35µM*
COCCCNC(=O)C1CC(=O)N(c2n[nH]c3cccc(F)c23)C1 (stereo not given)	i
CC(C)CNC(=O)C1CCN(C(=O)C(C)(C)C)CC1	i
CCc1noc(-c2cccn3c(CNC(=O)c4ccco4)nnc23)n1	28µM*
CCN(CC)c1cc(CCC(=O)N(C)Cc2ccccc2)ccn1	22µM*
CCN(CC)c1ccc(NC(=O)c2ccc3ccccc3n2)cc1	i
FC(F)(F)c1ccc(N2C3CCC2CN(Cc2ccccc2)C3)cc1	i
COC(=O)COc1ccc(C2C3=C(CC(C)(C)CC3=O)OC3=C2C(=O)CC(C)(C)C3)cc1	i
O=C(COC(=O)c1cc(=O)c2ccccc2o1)c1ccc(OC(F)F)cc1	i
CCCC1CN(C(=O)OC(C)(C)C)C(C)CN1 (stereo not given)	i
CC(NC(=O)c1ccc2c(c1)NC(=O)CS2)c1ccco1 (stereo not given)	i
COc1cccc(CN2CCCn3nc(C)c(-c4ccccc4[S+](C)(=O)[O-])c32)c1	i
O=C(NCCc1ccccn1)C1CC(=O)N(c2n[nH]c3ccccc23)C1 (stereo not given)	i
COc1ccc(CCC(=O)N2CCC(c3n[nH]c(=O)n3Cc3ccc(F)cc3)CC2)cc1	i
Cc1ccc(C)c(Cn2cnc3ccccc3c2=O)c1	i
